Measured values taken from PubChem BioAssay AID2111 (National Center for Advancing Translational Sciences (NCATS), 2009).
Several values for one entry are separate records, joined by “and”; a condition that tells them apart may be missing. Equal values may be shown once. A number with no mark means an inactive call. Activity calls are given as the source filed them. Calls come from the whole dose curve; as a rule, active = well fitted curve in either direction with a large enough effect; inconclusive = small, poorly fitted or top-dose-only effect; inactive = no such curve, though single readings can be large or run the other way.

target: Lysosomal alpha-glucosidase (Homo sapiens) (UniProt P10253); experiment: Confirmation of Inhibitors and Activators of Human alpha-Glucosidase From Spleen Homogenate Using an Alternate Red Fluorescent Susbtrate; settings: resorufin-glucoside fluorescence; series mostly up to 62.8 µM; activity change, negative = inhibition: at the top concentration
Description: NIH Chemical Genomics Center [NCGC] NIH Molecular Libraries Probe Production centers Network [MLPCN] MLPCN Grant: 1R03MH084841-01 Assay Submitter (PI): Wei Zheng NCGC Assay Overview: Alpha-glucosidase is responsible for hydrolysis of terminal, non-reducing 1,4-linked alpha-D-glucose residues with release of alpha-D-glucose. It is a lysosomal hydrolase that is required for the degradation of a small percentage (1-3%) of cellular glycogen in human. Deficiency of this enzyme results in glycogen-storage disease type II (GSDII), also referred to as Pompe disease, an autosomal recessive disorder. Structurally normal glycogen is accumulated in lysosomes and cytoplasm in affected patients, primarily in muscle tissues. Excessive glycogen storage within lysosomes may interrupt normal functioning of other organelles and leads to cellular injury. In turn, this leads to enlargement and dysfunction of the entire organ involved (eg, cardiomyopathy and muscle weakness). It has reported that the improper folding and trafficking of alpha-glucosidase resultinged from the genetic mutations may account for a significant number of Pomrope patients. […] We optimized this alpha-glucosidase assay in 1536-well plate format for identifying the novel small molecule inhibitors with the structures other than the sugar analogs in order to develop the new pharmacological chaperones. In particular, this assay is directed towards discovering compounds active in a more natural setting, tissue homogenate, that may have been missed by screens of the purified enzyme under more stringent conditions. This assay attempted to confirm hits from the primary screening using an alternate fluor than the primary screen used.
NCGC Assay Protocol Summary: This is a fluorogenic enzyme assay with Resorufin-alpha-D-glucopyranoside as the substrate and human spleen homogenate containing alpha-glucosidase as the enzyme preparation. Upon hydrolysis of this fluorogenic substrate, the resulting product, resorufin (which excites at 573 nm and emits at 610 nm) can be detected by a fluorescence plate reader. Data were normalized to the controls for basal activity (without enzyme) and 100% activity (with enzyme). The AC50 values were determined from concentration-response data modeled with the standard Hill equation. Assay buffer: 50 mM citric acid (titrated with potassium phosphate to pH 5.0), 0.01% Tween-20 (pH 5.0 is an optimal condition for this enzyme assay) 1536-well assay protocol for the alpha-glucosidase from human spleen homogenate: (1) Add 2 ul/well spleen homogenate (1 ug) (2) Add 23 nL compounds in DMSO solution. The final titration was 0.5 nM to 58 uM. (3) Add 2 ul of substrate (1 mM final) (4) Incubate at 37 C for 40 min (5) Add 2 ul stop solution (1M NaOH and 1M Glycine mixture, pH 10) (6) Detect the assay plate in a ViewLux plate reader (PerkinElmer) with […]. Keywords: Alpha-glucosidase, Pompe Disease, pharmacological chaperone, chaperone therapy, high throughput screening, alpha-glucosidase inhibitor, MLSMR, MLSCN, NIH Roadmap, qHTS and NCGC

SMILES	Potency	activity change, negative = inhibition
CC(=O)c1ccc(N2CCN(S(=O)(=O)c3cc4c(cc3Cl)NC(=O)C4)CC2)cc1	4.61 µM [inhibitor] (active) and 3.66 µM [inhibitor] (active)	
COc1ccc(CCc2c[nH]c(=O)c3cncnc23)cc1OC		0.972%
CC(=O)c1ccc(N2CCN(C(=O)c3ccc4c(c3)CCC(=O)N4)CC2)cc1		-2.32%
Cc1ccc(N2CCN(S(=O)(=O)c3ccc4c(c3)CC(=O)N4)CC2)cc1		-15.1% [at 130 µM]
Cc1ccc(S(=O)(=O)N2CCN(C(=O)N(c3ccccc3)c3ccccc3)CC2)cc1		-39.1% [at 130 µM]
CC(=O)N1CCN(c2ccc(NS(=O)(=O)c3ccc4c(c3)CC(=O)N4)cc2)CC1		-22.9% [at 130 µM]
COc1ccc(N2CCN(S(=O)(=O)c3ccc4c(c3)CC(=O)N4)CC2)cc1	6.68 µM [inhibitor] (active)	
CC(=O)c1ccc(N2CCN(S(=O)(=O)c3ccc4c(c3)OCC(=O)N4)CC2)cc1		3.49%
CC(=O)c1ccc(N2CCN(S(=O)(=O)c3ccc4c(c3)CC(C)N4C(C)=O)CC2)cc1 (stereo not given)		11.1%
CCCN1CNc2c(c(=O)[nH]c(=S)n2CCc2ccc(Cl)cc2Cl)C1	7.94 µM (active)	
CCCN1CNc2c(c(=O)[nH]c(=S)n2CCc2ccc(Cl)c(Cl)c2)C1	8.91 µM (active)	
CCCN1CNc2c(c(=O)[nH]c(=S)n2CCc2cc(OC)ccc2OC)C1	12.6 µM (active)	
CC(=O)c1ccc(N2CCN(S(=O)(=O)c3ccc4c(c3)CC(=O)N4)CC2)cc1	1.03 µM [inhibitor] (active) and 943 nM [inhibitor] (active) and 2.06 µM [inhibitor] (active)	
CCCN1CNc2c(c(=O)[nH]c(=S)n2CCc2ccc3c(c2)OCCO3)C1	8.91 µM (active)	
CCCN1CNc2c(c(=O)[nH]c(=S)n2CCc2ccc(C)cc2C)C1	11.2 µM (active)	
COc1ccc(CCn2c3c(c(=O)[nH]c2=S)CN(C)CN3)cc1OC	31.6 µM (active)	
CC(=O)c1ccc(N2CCN(S(=O)(=O)c3ccc4c(c3)CCCC(=O)N4)CC2)cc1		-0.443%
COc1ccc(CCn2c3c(c(=O)[nH]c2=S)CN(CC(C)C)CN3)cc1OC	6.31 µM (active)	
CCCN1CNc2c(c(=O)[nH]c(=S)n2CCc2ccc(OCC)c(OCC)c2)C1	7.94 µM (active)	
CC(=O)c1ccc(N2CCN(S(=O)(=O)c3ccc4c(c3)CCC(=O)N4)CC2)cc1		9.43%

SMILES	Potency	activity change, negative = inhibition
CCCN1CNc2c(c(=O)[nH]c(=S)n2CCc2cccc(C)c2C)C1	3.98 µM (active)	
COc1ccc(C#Cc2c[nH]c(=O)c3cncnc23)cc1OC		5.09%
CCCN1CNc2c(c(=O)[nH]c(=S)n2CCc2ccc(OC)cc2)C1	25.1 µM (active)	
OCCNc1nc(-c2cccs2)nc2ccccc12		7.11%
CC(=O)c1ccc(N2CCN(S(=O)(=O)c3ccc4[nH]c(=O)oc4c3)CC2)cc1		-4.53%
CCCN1CNc2c(c(=O)[nH]c(=S)n2CCc2ccccc2C)C1	12.6 µM (active)	
O=C1Cc2cc(S(=O)(=O)N3CCN(c4ccc(C(F)(F)F)cc4)CC3)ccc2N1		-24.1% [at 130 µM]
CCCN1CNc2c(c(=O)[nH]c(=S)n2CCc2ccc(C)c(C)c2)C1	7.94 µM (active)	
CCCN1CNc2c(c(=O)[nH]c(=S)n2CCc2ccc(Cl)cc2)C1	11.2 µM (active)	
COc1ccc(CCn2c3c(c(=O)[nH]c2=S)CN(Cc2ccccc2)CN3)cc1OC	7.94 µM (active)	
CCCN1CNc2c(c(=O)[nH]c(=S)n2CCc2cccc(OC)c2)C1	10 µM (active)	
O=C1Cc2cc(S(=O)(=O)N3CCN(c4cccc(C(F)(F)F)c4)CC3)ccc2N1	8.41 µM [inhibitor] (active)	
O=c1[nH]cc(C#Cc2ccccc2)c2ncncc12		-8.47%
O=C1Cc2cc(S(=O)(=O)N3CCN(c4ccc(O)cc4)CC3)ccc2N1	11.9 µM [inhibitor] (active)	
CCCN1CNc2c(c(=O)[nH]c(=S)n2Cc2ccc(OC)c(OC)c2)C1	5.01 µM (active)	
O=C1Cc2cc(S(=O)(=O)N3CCN(c4ccc(Cl)cc4)CC3)ccc2N1		-28.1% [at 130 µM]
O=C1Cc2cc(S(=O)(=O)N3CCN(c4ccc([N+](=O)[O-])cc4)CC3)ccc2N1	5.8 µM [inhibitor] (active)	
Clc1ncc(C#Cc2ccccc2)c2ncncc12		8.26%
CCCN1CNc2c(c(=O)[nH]c(=S)n2CCc2cc(Cl)ccc2Cl)C1	10 µM (active)	
CCCN1CNc2c(c(=O)[nH]c(=S)n2CCc2ccc(OC)cc2OC)C1	8.91 µM (active)	
